30 compounds from PubChem BioAssay (NCATS) can be followed below.

Assay [1] deals with Cellular tumor antigen p53 (Homo sapiens) (UniProt P04637). As to the kind of experiment: Primary qHTS for small molecule compounds that upregulate eGFP-tagged delta133p53alpha (in N-terminal) cells. (AID 2060322).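 For activation: cells pre-induced with doxycycline then dosed without doxycycline; series mostly up to about 56 µM; 0% = DMSO vehicle and 100% = reference activator.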 Note: nearly all actives have a fitted effect of over 75% in size. Note: potency is the fitted concentration of half-maximal effect. To be noted: NCI-H358 eGFP-delta133p53alpha fluorescence, 24 h; activation: hits give high values. The essentials:
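NCI-H358 cells pre-induced 24 h with 10 ng/ml doxycycline for eGFP-delta133p53alpha, plated dox-free and exposed 24 h at 37C to titrated compounds. Fixed, Hoechst-stained; gated GFP peak intensity by laser scanning cytometry, normalized to DMSO (0%) and 57.5 uM 5-azacytidine (100%).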
On the technique in general: qHTS replaces the single test concentration by a dilution series.

Assay [2] concerns the target Aldehyde dehydrogenase, mitochondrial (Homo sapiens) (UniProt P05091). As to the kind of experiment: qHTS for Inhibitors of the Aldehyde Dehydrogenase Family (ALDH2) Primary screen (AID 2061308).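 Note: plate controls were vehicle for no effect and reference inhibitor for full effect; nearly all actives have a fitted effect of over 55% in size.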
Assay [3] concerns the target Retinaldehyde dehydrogenase 3 (Homo sapiens) (UniProt P47895). Description: qHTS for Inhibitors of the Aldehyde Dehydrogenase Family (ALDH1A3) Validation screen (AID 2061312). Note: % is set by controls: 0 for no effect and ±100 for the full control effect; nearly all actives have a fitted effect of over 45% in size.
Assay [4] has the same target. As to the kind of experiment: qHTS for Inhibitors of the Aldehyde Dehydrogenase Family (ALDH1A3) Primary screen (AID 2061315).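 Note: plate controls were DMSO vehicle for no effect and reference inhibitor for full effect.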

Molecules are shown by their SMILES. Results filed as inconclusive are left out. A number with no mark means an inactive call. Activity calls are given as the source filed them. Calls come from the whole dose curve; as a rule, active = well fitted curve in the direction sought with a large enough effect; inconclusive = small, poorly fitted or top-dose-only effect, or another doubt; inactive = no such curve, though single readings can be large; an effect the other way counts as inactive or inconclusive.

Sequence of Cellular tumor antigen p53 (Homo sapiens) (P04637 whole entry, looked up): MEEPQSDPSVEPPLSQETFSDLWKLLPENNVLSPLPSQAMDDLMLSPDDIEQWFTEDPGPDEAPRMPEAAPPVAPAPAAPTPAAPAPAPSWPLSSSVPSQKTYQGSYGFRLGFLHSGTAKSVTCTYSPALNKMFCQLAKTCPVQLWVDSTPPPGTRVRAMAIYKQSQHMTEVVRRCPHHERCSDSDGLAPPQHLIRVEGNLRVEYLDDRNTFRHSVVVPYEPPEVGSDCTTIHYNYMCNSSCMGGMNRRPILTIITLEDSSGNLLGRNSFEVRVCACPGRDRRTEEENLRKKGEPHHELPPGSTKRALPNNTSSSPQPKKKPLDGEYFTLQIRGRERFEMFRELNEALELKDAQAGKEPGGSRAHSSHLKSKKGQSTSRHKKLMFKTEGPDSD

With `COc1cccc(C(=O)NCCNc2nc3cc(C)cc(C)c3cc2C#N)c1`, the activation in assay [1] is -1.91%. Further, the Potency entry in assay [2], in assay [3] and in assay [4] was “inactive” throughout.
For the compound `FC(F)(F)Oc1ccc(-c2ccc3nnc(C(F)(F)F)n3c2)cc1`, the activation in assay [1] was -3.34%. The Potency entry in assay [2], in assay [3] and in assay [4] was “inactive” in each case.
As to `O=C(O)c1ccccc1NC(=O)N1CCC(c2ccccc2C(F)(F)F)CC1`, the activation in assay [1] was -3.34%. Besides, the Potency entry in assay [2], in assay [3] and in assay [4] was “inactive” in each case.
For `CCC1C(=O)N(C)c2cnc(Nc3ccc(C(=O)NC4CCC(N5CCN(CC6CC6)CC5)CC4)cc3OC)nc2N1C(C)C` (stereo not given), the activation in assay [1] is 37.2%. Further, the Potency result in assay [2], in assay [3] and in assay [4] was “inactive” throughout.
Regarding `CCC(=O)N1CCOc2c(cc(-c3ccc(OC)c(OC)c3)cc2OC[C@H]2CCCN(C)C2)C1`, the activation in assay [1] was -0.477%. Also, the Potency entry in assay [2], in assay [3] and in assay [4] was “inactive” throughout.
As to `CNc1cc2[nH]c(=O)n(-c3ccc(NC(=O)NS(=O)(=O)c4ccc(Cl)s4)cc3)c(=O)c2cc1F`, in assay [1], the activation is 8.11%. Moreover, the Potency entry in assay [2], in assay [3] and in assay [4] was “inactive” each time.
On to `O=C(C(Cc1cccc(C(F)(F)F)c1)NS(=O)(=O)c1cc(F)c2c(c1)CCNC2)N1CCCC1` (stereo not given), for which the activation in assay [1] was -13.4%. For the same compound, the Potency entry in assay [2], in assay [3] and in assay [4] was “inactive” each time.
As for `CCc1ccc(-c2nc(CSCC(=O)NCCc3ccccc3)c(C)o2)cc1`, in assay [1], the activation is -12.9%. Further, the Potency entry in assay [2], in assay [3] and in assay [4] was “inactive” in each case.
In the case of `O=C(CCCCC1CCCCC1)N1CCC(c2cnc[nH]2)CC1`, in assay [1], the activation was -1.91%. Moreover, the Potency entry in assay [2], in assay [3] and in assay [4] was “inactive” throughout.
Regarding `CCCC(C(=O)O)c1c(C)nc2ccc(Cl)cc2c1-c1ccccc1` (stereo not given), the activation in assay [1] was -1.91%. Further, the Potency result in assay [2], in assay [3] and in assay [4] was “inactive” in each case.
Regarding `CC(C)(F)CC(NC(c1ccc(-c2ccc(S(C)(=O)=O)cc2)cc1)C(F)(F)F)C(=O)NC1(C#N)CC1` (stereo not given), the activation in assay [1] is -1.43%. In addition, the Potency result in assay [2], in assay [3] and in assay [4] was “inactive” each time.
Take `O=C1CSc2ccccc2N1Cc1cccc(C(F)(F)F)c1`: the activation in assay [1] is 3.34%. Besides, the Potency result in assay [2], in assay [3] and in assay [4] was “inactive” each time.
With `c1ccc(C(OC2CCN(CCCc3nn[nH]n3)CC2)c2ccccc2)cc1`, the activation in assay [1] is -4.77%. For the same compound, the Potency result in assay [2], in assay [3] and in assay [4] was “inactive” in each case.
As to `On1ncc(C2CCNCC2)c1-c1cccc(-c2ccccc2)c1`, in assay [1], the activation is -8.11%. Moreover, the Potency entry in assay [2], in assay [3] and in assay [4] was “inactive” throughout.
Take `O=C(NCC1(c2nc(-c3ccccc3)cs2)CCOCC1)c1cccc(-c2noc(C(F)(F)F)n2)c1`: in assay [1], the activation is 1.43%. Also, the Potency entry in assay [2], in assay [3] and in assay [4] was “inactive” in each case.
On to `Cc1ccnc(NC(=O)C(C)c2cccc(C(=O)c3ccccc3)c2)c1` (stereo not given), for which, in assay [1], the activation was -19.6%. The Potency result in assay [2], in assay [3] and in assay [4] was “inactive” in each case.
Consider `O=C(NCCCN1CCOCC1)c1cnn2c(-c3ccccc3)cc(-c3ccccc3)nc12`, for which the activation in assay [1] is -6.68%. The Potency entry in assay [2], in assay [3] and in assay [4] was “inactive” throughout.
Take `Cc1[nH]c2ccccc2c1CC(=O)N[C@@H](Cc1ccccc1)C(=O)N(C)c1ccccc1`: the activation in assay [1] is 22.9%. Besides, the Potency entry in assay [2], in assay [3] and in assay [4] was “inactive” throughout.
With `CC(C)N(CCCCOCC(=O)NS(C)(=O)=O)c1cnc(-c2ccccc2)c(-c2ccccc2)n1`, the activation in assay [1] was -4.77%. Further, the Potency result in assay [2], in assay [3] and in assay [4] was “inactive” each time.
Regarding `Cc1cc(NC(=O)NCCN2CCC(O)(Cc3ccccc3)CC2)c2ccccc2n1`, the activation in assay [1] was 3.34%. Besides, the Potency result in assay [2], in assay [3] and in assay [4] was “inactive” in each case.
With `O=C(COc1ccc(Cl)cc1)NC1CCC(NC(=O)COc2ccc(Cl)cc2)CC1` (stereo not given), the activation in assay [1] was -5.25%. Further, the Potency result in assay [2], in assay [3] and in assay [4] was “inactive” throughout.
For the compound `COc1cc2nc(C3CC3)nc(N3CCN(c4ccccc4OC)CC3)c2cc1OC`, the Potency in assay [1] was 16.9 µM (active). Also, the Potency entry in assay [2], in assay [3] and in assay [4] was “inactive” throughout.
Take `COc1cccc(CN(C(=O)CC(C)(C)C)C2CC(C(=O)N3CCNCC3)N(Cc3ccc4c(c3)OCO4)C2)c1` (stereo not given): in assay [1], the activation was -10%. The Potency entry in assay [2], in assay [3] and in assay [4] was “inactive” throughout.
For the compound `CS(=O)(=O)NCC1CCC(Nc2nc3c(s2)CCSc2ccccc2-3)CC1` (stereo not given), the activation in assay [1] was -6.21%. The Potency result in assay [2], in assay [3] and in assay [4] was “inactive” throughout.
In the case of `COc1cccc(C(=O)N2CCN(C(=O)COc3cccc(C)c3)CC2)c1OC`, the activation in assay [1] is 4.77%. Also, the Potency result in assay [2], in assay [3] and in assay [4] was “inactive” in each case.
Regarding `Cc1cc(N2CCN([C@@H]3CN[C@H](C(=O)N4CCSC4)C3)CC2)n(-c2ccccc2)n1`, the activation in assay [1] is -1.91%. For the same compound, the Potency entry in assay [2], in assay [3] and in assay [4] was “inactive” in each case.
Consider `COc1cc(-c2cn(C3CCc4c(F)cccc4N(CC(F)(F)F)C3=O)nn2)ccc1-n1cnc(C)c1` (stereo not given), for which the activation in assay [1] is 6.68%. Besides, the Potency result in assay [2], in assay [3] and in assay [4] was “inactive” throughout.
As to `COc1ccc([C@@H]2N[C@H](C(=O)O)Cc3c2[nH]c2ccccc32)cc1CN1CCN(c2ccccc2F)CC1`, the activation in assay [1] was 26.7%. The Potency entry in assay [2], in assay [3] and in assay [4] was “inactive” throughout.
Consider `COc1cc(Br)c(S(=O)(=O)Nc2ccc(Cl)c(O[C@@H]3CCN(C)C3)c2)cc1OC`, for which, in assay [1], the activation was 21.5%. In addition, the Potency entry in assay [2], in assay [3] and in assay [4] was “inactive” in each case.
For `CC(=O)c1ccc2c(c1)[C@H](NC(=O)c1ccc(F)c(Cl)c1)[C@H](O)C(C)(C)O2`, the activation in assay [1] is 7.16%. The Potency entry in assay [2], in assay [3] and in assay [4] was “inactive” in each case.
